Screening data as filed in PubChem.
UBC9 SUMO inh = inhibitors of in vitro SUMOylation cascade, primary screen, biochemical, HTRF, uHTS. SUMO-conjugating enzyme UBC9 (Homo sapiens), P63279. actives 0.36% (n = 290,000). HTRF SUMOylation assay, SAE1/SAE2 + UBC9. inhibition, % at 35 µM. AID 2006, 2009; in the data active means inhibition above about 50%, passing the limit was not always enough; inconclusive means no clear call, values can overlap the other calls
Target sequence (P63279 whole entry, looked up): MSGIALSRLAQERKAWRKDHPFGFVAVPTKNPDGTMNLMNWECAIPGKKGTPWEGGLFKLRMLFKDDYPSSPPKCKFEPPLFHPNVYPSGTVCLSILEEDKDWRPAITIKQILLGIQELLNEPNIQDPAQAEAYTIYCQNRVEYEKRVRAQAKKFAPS
sPLA2-III inh = human group III sPLA2 inhibitors, primary screen, biochemical, QFRET, BODIPY PC-A2 liposome substrate; Group 3 secretory phospholipase A2 (Homo sapiens), Q9NZ20; QFRET BODIPY PC-A2 liposome hydrolysis, fluorescence; inhibition, % at 12.2 µM; actives 0.56% (n = 370,000); AID 743126, 2013;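 active means inhibition above mean plus 3 SD of compounds lying within the high and low control bounds, cut at about 19% in these data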;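 further: 0% = median of test compound wells and 100% = no enzyme DMSO wells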
GRIN3A LBD mod = binders of NR3A ligand-binding domain, primary screen, biophysical, differential scanning fluorimetry, uHTS; AID 1259313, 2017; NR3A LBD differential scanning fluorimetry, Tm shift; 0% = protein alone, 100% = glycine-bound protein; Tm shift relative to glycine control, % at 25 µM; actives 2.5% (n = 340,000);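 active means melting temperature shift of at least 10% of the positive control shift, at one fixed dose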
UBC13 inh = UBC13 polyubiquitin chain formation inhibitors, primary screen, biochemical, TR-FRET, uHTS | Ubiquitin-conjugating enzyme E2 N (Homo sapiens), P61088 | inhibition, % at 20 µM | actives 0.47% (n = 330,000) | AID 485273, 2010; in the data active means inhibition above about 45%, passing the limit was not always enough; inconclusive means no clear call, values can overlap the other calls
Target sequence (P61088 whole entry, looked up): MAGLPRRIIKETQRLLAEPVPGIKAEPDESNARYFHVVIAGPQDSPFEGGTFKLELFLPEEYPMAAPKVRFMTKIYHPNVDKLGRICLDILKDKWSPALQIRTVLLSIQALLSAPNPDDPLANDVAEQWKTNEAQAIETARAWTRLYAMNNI
* = called active by the depositor; ? = inconclusive; / = no result shown. Sampled rows, rich in hits. Any-hit rate of the full collection: about 3.3%.

SMILES | UBC9 SUMO inh | sPLA2-III inh | GRIN3A LBD mod | UBC13 inh
O=C(Nc1ccc(Cl)cc1)c1ccc(-c2ccccn2)s1 | 1 | -6 | 31* | 1
COC(=O)C1=CN(c2ccc(Oc3ccccc3)cc2)C(N)=C(C#N)C1c1cccc(OC)c1OC (configuration not stated) | / | 11 | / | /
O=C(COC(=O)c1ccc(O)cc1O)Nc1cc(-c2ccccc2)nn1-c1ccccc1 | / | -34 | 25* | 3
O=C(O)Cc1ccc(NC(=O)c2ccc3c(c2)C(=O)N(CC2CCCO2)C3=O)cc1 (configuration not stated) | 3 | 2 | 11* | -5
CCN(c1cccc(C)c1)S(=O)(=O)c1ccc2[nH]c(=O)c(=O)[nH]c2c1 | 13 | / | 11* | 6
Cc1ccccc1OCC(=O)NC(=S)Nc1cccc2cc(O)ccc12 | -4 | -17 | 19* | -37
COc1ccc(N(C)C(=O)c2sc(Cl)nc2C)cc1 | 0 | 3 | -6 | 0
COC(=O)[C@]12C[C@H](CC(=O)N3CCCCC3)C(=O)N(Cc3ccc(Cl)cc3Cl)C1=C[C@H](C(C)(C)C)O[C@@H]2C | / | 7 | / | /
COc1cc(/C=N/NC(=O)c2cc(C3CC3)[nH]n2)ccc1O | 3 | 13 | -3 | -13
COc1ccc(C)cc1NC(=O)C(Sc1nnc2ccccn12)c1ccccc1 (configuration not stated) | -4 | -6 | 15* | 7
CC(C)CN1CCN(C2CCN(C(C)C)CC2)C(CCO)C1 (configuration not stated) | 10 | / | / | /
Cc1ccc(CNC(=O)c2c(-c3ccccc3)sc3ccccc23)o1 | / | 3 | 1 | 10
COc1ccc(NC(=O)c2cc(-c3ccccc3)nc3c2c(C)nn3-c2ccccc2)c(OC)c1 | -4 | 7 | 13* | 2
COc1ccc(NC(=O)Nc2ccc3nonc3c2)cc1 | 0 | 2 | 19* | -10
O=C(c1cc(C2CC2)on1)N(C1CCCCC1)C1CCCCC1 | / | 10 | / | /
COc1ccc(C2(C)NC(=O)N(CC(=O)Nc3ccc(-c4nc5ccc(C)cc5s4)cc3)C2=O)cc1 (configuration not stated) | 5 | -10 | -1 | -4
COc1cc(S(=O)(=O)Nc2ccc(C)cc2)ccc1N=Cc1c(C)[nH]n(-c2ccc(C)cc2)c1=O | -15 | 5 | 28* | 2
CN(C)c1cccc(-c2cnc(N3CCC(C(N)=O)CC3)s2)c1 | / | 9 | / | /
Cc1ccc(C(=O)CC(=O)c2cc(Cl)ccc2O)cc1 | -13 | -2 | 11* | 2
Cc1ccc(N2C(=O)C3C4C=CC(CNC(=S)Nc5ccc(F)cc5)(O4)C3C2=O)cc1 (configuration not stated) | -5 | 10 | -4 | -5
O=C(CNC(=O)c1cccc(Cl)c1)Nc1ccc(F)c(F)c1F | 11 | -4 | 7 | -12
Cc1ccc(NC(=S)NC(=O)c2ccc(F)cc2)cc1S(=O)(=O)Nc1cccc(Cl)c1 | 5 | -13 | 13* | -21
Cc1nn2c(-c3ccccc3)c(-c3ccccc3)nc2[nH]c1=O | 22 | -1 | 20* | -1
O=C(Nc1ccc2oc(-c3ccncc3)nc2c1)c1cccs1 | 39 | -8 | 33* | 4
CN(C)c1nc(NCc2ccccc2)nc(SCC(=O)Nc2ccc(Cl)c(Cl)c2)n1 | -38 | -1 | 32* | 6
SMILES | UBC9 SUMO inh | sPLA2-III inh | GRIN3A LBD mod | UBC13 inh
O=C(CSc1nnc(COc2ccccc2)n1-c1ccccc1)Nc1ccc2c(c1)OCO2 | / | -12 | / | /
Cc1ccc(NC(=O)Nc2ccc(Cl)cc2)c(Br)c1 | 1 | 10 | 35* | 2
CC(=O)n1cc(/C=N/NC(=O)c2ccccc2O)c2ccccc21 | 6 | -5 | 32* | -4
Cc1ccccc1-n1ccnc1SCC(=O)NCC1CCCO1 (configuration not stated) | 22 | -2 | -1 | -5
CCN(CC)c1ccc(C=N/C(C#N)=C(\N)C#N)cc1 | -13 | 3 | 27* | -27
O=C(Nc1csc([N+](=O)[O-])c1)Nc1c(Cl)cccc1Cl | 7 | -7 | -1 | -1
CCN1CCc2c(sc(NC(=O)Nc3ccc(Cl)c(Cl)c3)c2C(N)=O)C1 | 14 | -89 | 18* | /
COc1ccc(CNCC#Cc2ccc(C)cc2)c(OC)c1 | / | 0 | / | /
Cn1c(=O)c(C(=O)NNC(=O)c2ccccc2Cl)c(O)c2ccccc21 | 12 | 17 | -2 | 0
COc1cc(C(=O)Nc2cc(-c3nc4cc(C)ccc4o3)ccc2C)cc(OC)c1OC | 44 | -5 | 2 | 2
O=C(NCc1ccccc1Cl)c1cnccc1C(F)(F)F | 10 | 7 | 12* | -9
O=C1CC(c2ccccc2)Sc2ccccc2N1 (configuration not stated) | 3 | 0 | 4 | -18
Cc1cccc(-c2cc(N)n(-c3ccccc3)n2)c1 | 13 | -5 | 31* | /
O=C(CCn1nnc2ccccc21)N1CCN(c2ccc(F)cc2)CC1 | / | 3 | / | /
COc1ccc(/C=C/C(=O)Nc2cc(C(F)(F)F)ccc2Cl)cc1 | 3 | 1 | 15* | 2
CC(=O)Nc1ccc(NC(=O)/C=C/c2ccc3c(c2)OCO3)cc1 | 28 | 0 | 2 | 2
COc1ccc(C(=O)/C=C/c2ccc(O)cc2)c(O)c1C/C=C(\C)CCC=C(C)C | / | -15 | 30* | -6
COc1ccc([C@@H]2CC(=O)c3c(O)cc(O[C@@H]4OC(CO[C@@H]5OC(C)[C@H](O)[C@H](O)C5O)[C@@H](O)[C@@H](O)C4O)cc3O2)cc1O (some centres not stated) | / | 4 | -1 | -10
COc1ccc2c(c1)sc1nc(-c3ccccc3)cn12 | -10 | -6 | 20* | 5
O=C(N=C1N(Cc2ccccc2)[C@@H](Cc2ccccc2)[C@]2(C=C3CCCCC3n3c(=O)n(-c4ccccc4)c(=O)n32)N1C(=O)OCc1ccccc1)c1ccccc1 (some centres not stated) | / | 4 | / | /
CSc1ccc(/C=N/NC(=O)c2ccc(O)cc2)cc1 | 3 | -18 | 26* | -12
CC(C)c1nn2c(N)c(/C=C3\C=Nc4ccccc43)c(=O)nc2s1 | 4 | -31 | 1 | 2
O=C(N/N=C/c1ccc(O)c(Br)c1)c1cc2c(ccc3ccccc32)o1 | 9 | 7 | 35* | -2
Cc1ccc(S(=O)(=O)N2CCCC(C(=O)NC3CC3)C2)cc1 (configuration not stated) | -6 | 5 | -1 | -5
COc1ccc(/C=N/Nc2nc3ccccc3s2)cc1O | -2 | -47 | 13* | /
SMILES | UBC9 SUMO inh | sPLA2-III inh | GRIN3A LBD mod | UBC13 inh
CCCCn1c(N)c(N(C)C(=O)C2CCCC2)c(=O)[nH]c1=O | / | 13 | 15* | -2
CCOC(=O)c1cc(-c2ccc(N)cc2)sc1N | -22 | 13 | -1 | -2
N#Cc1cccc(NC(=O)COC(=O)c2cc(S(=O)(=O)Nc3ccccc3Cl)ccc2O)c1 | / | -25 | 18* | 7
Cc1cccc(NC2=Nc3ccccc3N3C2=Nc2c(c(C)nn2-c2ccccc2)C3c2ccc(O)c(O)c2)c1 (configuration not stated) | -11 | -35 | 22* | -12
O=C(CSc1nnc(-c2ccco2)n1-c1ccc(Cl)cc1)Nc1ccccc1-c1ccccc1 | / | -11 | / | /
O=C(NCc1ccccc1)N1CCCC1 | 17 | -5 | -1 | 3
CCn1c2ccccc2c2cc(C=NNC(=O)c3ccoc3C)ccc21 | / | 2 | / | /
CC1=C2N=C(N)N(Cc3ccccc3)C(Cc3ccccc3)C2n2c(=O)n(-c3ccccc3)c(=O)n2C1 (configuration not stated) | / | 2 | / | /
